PubChem BioAssay AID1159580 (chemical genetic matrix, 2015)
Screen size: about 5,500 compounds; about 2,000 (36%) were called active. Another 18% or so got no clear call; they are omitted. Cut-off read from the data, not from the text of the source: active = normalized growth mostly below about 0.91 (no sharp cut-off); inconclusive = no clear call, values can overlap the other calls; inactive = mostly above about 0.92. This is one part of the list.

Experiment: chemical genetic growth profiling, strain panel (AID 1159580);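 note: tested at 20 µM; growth read once vehicle control cultures reached saturation at 30 °C; 1 = growth at the plate median or of vehicle wells; lower values mean less growth of the strain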
Conditions: growth OD
[1] = S. cerevisiae deletion strains, locus YAL013W, strain DEP1, stronger effect = lower value
[2] = S. cerevisiae deletion strains, locus YBR229C, strain ROT2, stronger effect = lower value
[3] = S. cerevisiae deletion strains, locus YDL101C, strain DUN1, stronger effect = lower value
[4] = S. cerevisiae deletion strains, locus YDL134C, strain PPH21, stronger effect = lower value
[5] = S. cerevisiae deletion strains, locus YDR150W, strain NUM1, stronger effect = lower value
[6] = S. cerevisiae deletion strains, locus YEL061C, strain CIN8, stronger effect = lower value
[7] = S. cerevisiae deletion strains, locus YGR078C, strain PAC10, stronger effect = lower value
[8] = S. cerevisiae deletion strains, locus YHR030C, strain SLT2, stronger effect = lower value
[9] = S. cerevisiae deletion strains, locus YHR087W, strain rtc3, stronger effect = lower value
[10] = S. cerevisiae deletion strains, locus YJR043C, strain POL32, stronger effect = lower value
[11] = S. cerevisiae deletion strains, locus YJR075W, strain HOC1, stronger effect = lower value
[12] = S. cerevisiae deletion strains, locus YKL190W, strain CNB1, stronger effect = lower value
[13] = S. cerevisiae deletion strains, locus YLR039C, strain RIC1, stronger effect = lower value
[14] = S. cerevisiae deletion strains, locus YLR058C, strain SHM2 (second series), stronger effect = lower value
[15] = S. cerevisiae deletion strains, locus YLR085C, strain ARP6, stronger effect = lower value
[16] = S. cerevisiae deletion strains, locus YLR262C, strain YPT6, stronger effect = lower value
[17] = S. cerevisiae deletion strains, locus YML094W, strain GIM5, stronger effect = lower value
[18] = S. cerevisiae deletion strains, locus YMR219W, strain ESC1, stronger effect = lower value
[19] = S. cerevisiae deletion strains, locus YMR263W, strain SAP30, stronger effect = lower value
[20] = S. cerevisiae deletion strains, locus YMR307W, strain GAS1, stronger effect = lower value
[21] = S. cerevisiae deletion strains, locus YNL153C, strain GIM3, stronger effect = lower value
[22] = S. cerevisiae deletion strains, locus YNL298W, strain CLA4 (second series), stronger effect = lower value
[23] = S. cerevisiae deletion strains, locus YNL322C, strain KRE1, stronger effect = lower value
[24] = S. cerevisiae deletion strains, locus YNR030W, strain Alg12, stronger effect = lower value
[25] = S. cerevisiae deletion strains, locus YPL055C, strain LGE1, stronger effect = lower value
[26] = S. cerevisiae deletion strains, locus YPL241C, strain CIN2, stronger effect = lower value
[27] = S. cerevisiae deletion strains, locus YPR135W, strain CTF4, stronger effect = lower value

Measured: normalized growth

CC(=O)C1C(=O)CC(c2ccc(Cl)cc2)CC1=O (stereo not drawn)
inactive: [17] 0.901 | [22] 0.849 | S. cerevisiae deletion strains, locus YOL006C, strain TOP1, stronger effect = lower value 0.774 | [27] 0.718
active: [1] 0.342 | [2] 0.454 | [3] 0.425 | [4] 0.854 | [5] 0.489 | [6] 0.867 | [7] 0.463 | [8] 0.199 | [9] 0.541 | [10] 0.585 | [11] 0.444 | [12] 0.848 | [13] 0.218 | [14] 0.761 | [15] 0.529 | [16] 0.219 | [18] 0.562 | [19] 0.268 | [20] 0.218 | [21] 0.512 | [23] 0.796 | [24] 0.855 | [25] 0.211 | [26] 0.845

O=C1C=C(Cl)CC(c2ccc(C(F)(F)F)cc2)C1 (stereo not drawn)
inactive: [1] 1 | [2] 0.988 | S. cerevisiae deletion strains, locus YCL061C, strain MRC1, stronger effect = lower value 1.01 | [3] 0.995 | [4] 1.03 | [5] 1.1 | [6] 1.03 | [7] 1.01 | [8] 0.987 | [9] 0.975 | [10] 1.01 | [11] 1.02 | [12] 0.983 | [13] 0.936 | [14] 0.986 | [15] 1.06 | [16] 0.94 | [17] 1.04 | [18] 1.01 | [19] 0.989 | [20] 1.01 | S. cerevisiae deletion strains, locus YNL128W, strain TEP1, stronger effect = lower value 0.987 | [21] 0.992 | [22] 0.985 | [23] 0.991 | [24] 1.02 | [25] 1.14 | [26] 1.02 | [27] 1.03 | S. cerevisiae strains, strain wild type, stronger effect = lower value 0.971
